# miR-122 inh – miR-122 suppressors via Renilla sensor increase, primary screen, cell-based, Huh7 psiCHECK-miR122, Renilla luciferase, single point. activation, % at 12.5 µM. 48 h. actives 0.14% (n = 340,000). AID 623901, 2012;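 active = mean activation of 30% or more, with every replicate also reaching 30%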;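 note: 0% = median of neutral control wells and 100% = median of positive control wells; higher luciferase signal means stronger suppression of miR-122 activity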
# * = called active by the depositor. Only a sample is shown.
SMILES,miR-122 inh
COCC#Cc1cnc2c(c1)C(=O)N([C@@H](C)CO)C[C@@H](C)[C@@H](CN(C)C(=O)C1CCOCC1)O2,-10.0
C[C@H](CO)N1C[C@H](C)[C@@H](CN(C)Cc2cncnc2)Oc2ncc(C#CC3(O)CCCC3)cc2C1=O,-1.1
C[C@@H]1CN([C@H](C)CO)C(=O)c2cc(C#Cc3ccccc3)cnc2O[C@H]1CN(C)Cc1ccccn1,-1.7
C[C@@H]1CN([C@@H](C)CO)S(=O)(=O)c2ccc(-c3ccc(F)cc3)cc2O[C@@H]1CN(C)C(=O)C1CCOCC1,11.2
C[C@@H]1CN([C@@H](C)CO)S(=O)(=O)c2ccc(-c3cncnc3)cc2O[C@@H]1CN(C)Cc1ccccn1,6.0
C[C@H](CO)N1C[C@H](C)[C@@H](CN(C)CC2CCCC2)Oc2ncc(-c3cccc(F)c3)cc2C1=O,-3.7
CCC(=O)N(C)C[C@H]1Oc2ncc(-c3cccc(OC)c3)cc2C(=O)N([C@@H](C)CO)C[C@@H]1C,2.5
C[C@H](O)C#Cc1cnc2c(c1)C(=O)N([C@H](C)CO)C[C@H](C)[C@@H](CN(C)C(=O)CN(C)C)O2,5.2
C[C@H]1CN([C@@H](C)CO)C(=O)c2cc(-c3ccccc3)cnc2O[C@H]1CN(C)C(=O)c1cccnc1,0.2
Cc1ccc(C(=O)OCn2ncc(Cl)c(Cl)c2=O)cc1,74.4*
COc1ccccc1-c1ccc2c(c1)O[C@H](CN(C)S(=O)(=O)c1ccc(C)cc1)[C@H](C)CN([C@H](C)CO)S2(=O)=O,-55.5
CCC(=O)N1C[C@H](C)[C@@H](OC)CN(C)C(=O)c2ccc(NS(C)(=O)=O)cc2OC[C@@H]1C,1.0
C[C@H](CO)N1C[C@H](C)[C@H](CN(C)Cc2cccnc2)Oc2cc(-c3ccccc3)ccc2S1(=O)=O,-0.6

# Screens (PubChem)
